# For part of these data: Entries with a potency or affinity are not part of this list. Active and inactive are the calls of the source.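 Rule for the calls, unless noted: active = primary screen inhibitor hit that blocks the TRPC4 channel at some tested dose, yielding a dose curve; inactive = the rest.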
# How the values were obtained:
# [1] = tested on: TRPC4 beta (transient receptor potential cation channel C4), mouse; test: TRPC4 cation channel opening, retest – cell-based, Fluo4 calcium, HEK293 TRPC4beta/mu-opioid, duplicates, 10 µM, confirmation (AID 2426;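 active = fluorescence ratio normalized to control raised more than 50% in primary screen plus both repeat runs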); conditions: Fluo4 calcium fluorescence, at 10 µM; hits give high values
# [2] = tested on: transient receptor potential cation channel C4 beta (TRPC4), mouse; test: TRPC4 cation channel opening, second retest – cell-based, second round, Fluo4, HEK293 TRPC4beta/mu-opioid, 1 µM, confirmation (AID 2461;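 active = primary screen active and over 50% activation in each of two duplicate runs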); conditions: Fluo4 calcium fluorescence, at 1 µM; hits give high values
# [3] = tested on: TRPC4 (transient receptor potential cation channel C4 beta), mouse; test: potentiation of DAMGO EC20 TRPC4 response – cell-based, second round, Fluo-4, HEK293 TRPC4beta/mu-opioid, 1 µM, confirmation (AID 2554;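 active = primary screen hit whose fluorescence ratio, in both repeats, exceeds the weak agonist control mean by 3 SD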); conditions: DAMGO EC20, Fluo-4 calcium flux, at 1 µM; hits give high values
# [4] = tested on: TRPC4 beta (transient receptor potential cation channel C4), mouse; test: potentiation of DAMGO EC20 TRPC4 response – cell-based, Fluo-4, HEK293 TRPC4beta/mu-opioid, confirmation (AID 2555;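 active = primary screen hit whose calcium fluorescence ratio, in both repeats, exceeds the weak agonist control mean by 3 SD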); conditions: DAMGO EC20, Fluo-4 calcium flux, at 10 µM; hits give high values
# [5] = molecular target: Short transient receptor potential channel 4 (Mus musculus) (UniProt Q9QUQ5); test: blockers of DAMGO-evoked TRPC4 calcium flux – cell-based, Fluo4, HEK293 TRPC4beta/mu-opioid, confirmation (AID 2636;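 active = calcium signal cut by more than 3 SD below the full-agonist control yet still positive, in both repeats and the earlier primary screen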); conditions: at 10 µM; hits give high values
# [6] = molecular target: Short transient receptor potential channel 4 (Mus musculus) (UniProt Q9QUQ5); test: blockers of DAMGO-evoked TRPC4 calcium flux – cell-based, second round, Fluo4, HEK293 TRPC4beta/mu-opioid, 1 µM, confirmation (AID 2637;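 active = calcium signal ratio cut to more than 3 SD under the fully stimulated control mean yet still positive, in both repeats and the primary screen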); conditions: at 1 µM; hits give high values
# [7] = molecular target: Short transient receptor potential channel 4 (Mus musculus) (UniProt Q9QUQ5); test: calcium entry via TRPC4 opening agents – cell-based, HEK293 TRPC4/mu-opioid, Fluo-4 calcium, dose response (AID 434937;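 active = primary screen activator hit with a dose response curve and TRPC4 channel activation at any tested dose; inactive = no activation, no dose response, or not a primary hit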)
# [8] = molecular target: Short transient receptor potential channel 4 (Mus musculus) (UniProt Q9QUQ5); test: potentiation of DAMGO-evoked TRPC4 calcium signal – cell-based, HEK293 TRPC4/mu-opioid, Fluo-4 calcium, EC20 DAMGO, dose response (AID 434941;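 active = earlier screen potentiator hit that boosts the TRPC4 ion channel at some dose, with a dose response; inactive = no potentiation, no dose response, or not a prior hit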;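 note: calcium entry triggered by an EC20 dose of DAMGO at the co-expressed mu-opioid receptor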)
# [9] = molecular target: Short transient receptor potential channel 4 (Mus musculus) (UniProt Q9QUQ5); test: block of DAMGO-driven TRPC4 calcium entry – cell-based, HEK293 TRPC4/mu-opioid, Fluo-4 calcium, dose response (AID 434942)
# [10] = molecular target: Short transient receptor potential channel 6 (Mus musculus) (UniProt Q61143); test: TRPC6 blockade by TRPC4 inhibitor hits – cell-based, HEK293, membrane potential dye, duplicate, selectivity assay for TRPC4 inhibitor project, confirmation (AID 434948;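 active = active in primary screen and both duplicates, each dropping signal beyond three positive-control SD with fluorescence still positive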); conditions: HEK293 TRPC6, membrane potential dye fluorescence, at 10 µM, stimulated with maximal-effect acetylcholine; hits give high values
# [11] = molecular target: Short transient receptor potential channel 6 (Mus musculus) (UniProt Q61143); test: TRPC6 opening by TRPC4 activator hits – cell-based, HEK293, membrane potential dye, duplicate, selectivity assay for TRPC4 activator project, confirmation (AID 434950;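 active = membrane potential signal rise above negative control mean plus 3 SD in both duplicates, also active in the earlier TRPC4 screen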); conditions: HEK293 TRPC6, membrane potential fluorescence, at 10 µM; activation: hits give high values; outcome: activation
# [12] = molecular target: Short transient receptor potential channel 6 (Mus musculus) (UniProt Q61143); test: positive modulators of mouse TRPC6 channel – HEK293 cells, membrane potential dye, duplicate, selectivity assay for TRPC4 potentiator project, confirmation (AID 434952;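 active = compound raising the membrane signal above positive-control mean plus 3 SD in both repeats, and a primary screen hit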); conditions: HEK293 TRPC6, membrane potential dye fluorescence, at 10 µM, maximal acetylcholine added after compound; hits give high values
# [13] = molecular target: Short transient receptor potential channel 4 (Mus musculus) (UniProt Q9QUQ5); test: calcium flux activators in TRPC4/5HT1a cells, counter-screen for TRPC4 activator project, cell-based, second counter screen, HEK293 TRPC4/5HT1a, Fluo-4 (AID 434977;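 active = calcium signal rise above buffer-control mean plus 5 SD in both duplicates, and also a hit in the primary screen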); conditions: Fluo-4 calcium flux, at 10 µM; hits give high values
# [14] = serotonin-gated TRPC4 signal block – cell-based, second counter screen, HEK293 TRPC4/5HT1a, Fluo-4, counter-screen for TRPC4 inhibitor project, confirmation (AID 434978;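 active = primary screen active whose calcium signal fell more than 3 SD beyond the full-serotonin control mean in both duplicate plates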;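 note: serotonin given first at submaximal then at maximal dose after compound preincubation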); conditions: Fluo-4 calcium flux, at 10 µM, serotonin added to trigger calcium flux; hits give high values
# [15] = tested on: TRPC4 (mouse), co-expressed with 5HT1a in HEK293; test: enhancement of serotonin-evoked TRPC4 response – cell-based, second counter screen, HEK293 TRPC4/5HT1a, Fluo-4, counter-screen for TRPC4 potentiator project, confirmation (AID 434979;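 active = signal rise over 3 SD above mean of control wells given weak agonist, in both repeats and first screen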); conditions: Fluo-4 calcium flux, at 10 µM, serotonin added at its EC20 dose; hits give high values
# [16] = nonspecific calcium rise without TRPC4 – cell-based, HEK293 mu-opioid receptor line, counter-screen for TRPC4 activator project, confirmation (AID 449723;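 active = hit in primary screen, with calcium signal over 5 SD above buffer well mean in both duplicates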;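 note: counter screen cells carry the mu-opioid receptor alone and lack TRPC4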); conditions: HEK293 mu-opioid cells, Fluo-4 calcium fluorescence, at 10 µM; hits give high values
# [17] = nonspecific potentiation of DAMGO calcium response – cell-based, HEK293 mu-opioid receptor line, counter-screen for TRPC4 allosteric potentiator project, confirmation (AID 449724;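 active = calcium signal rise more than 3 SD above the low-dose agonist control mean, in both duplicate plates and the primary screen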); conditions: HEK293 mu-opioid receptor cells, Fluo-4 calcium flux, at 10 µM, compound added before EC20 DAMGO stimulus; hits give high values
# Short transient receptor potential channel 6 (Mus musculus), sequence (Q61143 whole entry, looked up): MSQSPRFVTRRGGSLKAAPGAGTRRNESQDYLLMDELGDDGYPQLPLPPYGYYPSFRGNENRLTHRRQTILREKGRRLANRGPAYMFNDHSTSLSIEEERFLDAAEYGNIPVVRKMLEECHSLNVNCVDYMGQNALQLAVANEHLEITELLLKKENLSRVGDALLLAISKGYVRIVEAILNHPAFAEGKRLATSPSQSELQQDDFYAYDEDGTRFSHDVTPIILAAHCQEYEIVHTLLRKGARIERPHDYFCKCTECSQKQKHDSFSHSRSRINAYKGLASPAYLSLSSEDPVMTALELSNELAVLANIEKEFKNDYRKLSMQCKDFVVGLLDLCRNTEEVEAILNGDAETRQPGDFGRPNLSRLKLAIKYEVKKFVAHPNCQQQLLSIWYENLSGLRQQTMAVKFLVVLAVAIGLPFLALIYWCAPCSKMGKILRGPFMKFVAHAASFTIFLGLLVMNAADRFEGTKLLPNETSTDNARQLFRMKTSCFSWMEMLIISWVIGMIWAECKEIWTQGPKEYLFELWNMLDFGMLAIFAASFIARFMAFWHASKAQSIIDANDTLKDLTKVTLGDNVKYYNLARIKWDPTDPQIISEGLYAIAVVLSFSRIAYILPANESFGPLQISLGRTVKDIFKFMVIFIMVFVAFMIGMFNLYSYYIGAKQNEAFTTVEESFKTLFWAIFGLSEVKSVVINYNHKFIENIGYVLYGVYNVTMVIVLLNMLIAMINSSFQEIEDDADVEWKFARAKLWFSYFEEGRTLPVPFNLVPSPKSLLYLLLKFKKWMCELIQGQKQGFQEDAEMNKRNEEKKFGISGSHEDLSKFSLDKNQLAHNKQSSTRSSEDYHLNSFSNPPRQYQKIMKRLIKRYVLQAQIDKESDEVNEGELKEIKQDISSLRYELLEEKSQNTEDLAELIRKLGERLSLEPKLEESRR
# Short transient receptor potential channel 4 (Mus musculus), sequence (Q9QUQ5 whole entry, looked up): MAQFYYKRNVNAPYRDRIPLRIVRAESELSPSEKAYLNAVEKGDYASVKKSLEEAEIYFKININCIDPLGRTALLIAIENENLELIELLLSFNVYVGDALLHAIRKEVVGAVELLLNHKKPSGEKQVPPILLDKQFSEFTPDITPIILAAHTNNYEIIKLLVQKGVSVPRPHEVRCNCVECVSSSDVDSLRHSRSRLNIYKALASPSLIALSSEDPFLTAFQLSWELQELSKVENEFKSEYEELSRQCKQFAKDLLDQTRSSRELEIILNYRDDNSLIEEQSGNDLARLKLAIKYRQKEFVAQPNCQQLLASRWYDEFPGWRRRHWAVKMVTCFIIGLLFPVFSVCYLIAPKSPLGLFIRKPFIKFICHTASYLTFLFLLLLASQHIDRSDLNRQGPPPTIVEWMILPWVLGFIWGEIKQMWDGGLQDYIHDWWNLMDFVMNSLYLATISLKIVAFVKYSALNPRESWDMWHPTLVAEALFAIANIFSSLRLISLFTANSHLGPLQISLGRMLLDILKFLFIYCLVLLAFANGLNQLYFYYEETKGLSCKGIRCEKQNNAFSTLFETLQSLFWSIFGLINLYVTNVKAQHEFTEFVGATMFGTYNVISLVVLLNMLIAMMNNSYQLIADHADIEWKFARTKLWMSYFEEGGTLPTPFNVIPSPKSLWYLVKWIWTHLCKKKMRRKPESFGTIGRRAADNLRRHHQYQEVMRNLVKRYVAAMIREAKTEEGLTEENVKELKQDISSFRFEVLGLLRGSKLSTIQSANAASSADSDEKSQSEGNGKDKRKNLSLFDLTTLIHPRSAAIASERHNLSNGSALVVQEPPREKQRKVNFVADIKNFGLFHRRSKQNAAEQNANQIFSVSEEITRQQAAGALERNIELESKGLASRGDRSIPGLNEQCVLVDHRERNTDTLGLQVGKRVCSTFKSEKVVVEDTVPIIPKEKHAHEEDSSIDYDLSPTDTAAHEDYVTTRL
structure (smiles),measurement,setting,value
COc1ccc(-n2ncc3c(N4CCc5ccccc54)ncnc32)cc1,outcome,[1],inactive
same,outcome,[2],inactive
same,outcome,[3],inactive
same,outcome,[4],inactive
same,outcome,[5],inactive
same,outcome,[6],inactive
same,outcome,[7],inactive
same,outcome,[8],inactive
same,outcome,[9],inactive
same,outcome,[10],inactive
same,outcome,[11],inactive
same,outcome,[12],inactive
same,outcome,[13],inactive
same,outcome,[14],inactive
same,outcome,[15],inactive
same,outcome,[16],inactive
same,outcome,[17],inactive
O=C1CCSc2ccc(Cl)cc2N1Cc1ccc(Cl)cc1,outcome,[1],inactive
same,outcome,[2],inactive
same,outcome,[3],inactive
same,outcome,[4],inactive
same,outcome,[5],inactive
same,outcome,[6],inactive
same,outcome,[7],inactive
same,outcome,[8],inactive
same,outcome,[9],inactive
same,outcome,[10],inactive
same,outcome,[11],inactive
same,outcome,[12],inactive
same,outcome,[13],inactive
same,outcome,[14],inactive
same,outcome,[15],inactive
same,outcome,[16],inactive
same,outcome,[17],inactive
Cc1ccc(S(=O)(=O)N2CCN(c3cc4c(cc3[N+](=O)[O-])n(C)c(=O)n4C)CC2)cc1,outcome,[1],inactive
same,outcome,[2],inactive
same,outcome,[3],inactive
same,outcome,[4],inactive
same,outcome,[5],inactive
same,outcome,[6],inactive
same,outcome,[7],inactive
same,outcome,[8],inactive
same,outcome,[9],inactive
same,outcome,[10],inactive
same,outcome,[11],inactive
same,outcome,[12],inactive
same,outcome,[13],inactive
same,outcome,[14],inactive
same,potentiation,[15],10.6% (active)
same,outcome,[16],inactive
same,outcome,[17],inactive
CCCC1=C(C(=O)OCC)C(c2cc(Cl)cc(OC)c2OCC(=O)OCC)NC(=O)N1 (stereo not given),outcome,[1],inactive
same,outcome,[2],inactive
same,outcome,[3],inactive
same,potentiation,[4],22% (active)
same,outcome,[5],inactive
same,outcome,[6],inactive
same,outcome,[7],inactive
same,outcome,[8],inactive
same,outcome,[9],inactive
same,outcome,[10],inactive
same,outcome,[11],inactive
same,outcome,[12],inactive
same,outcome,[13],inactive
same,outcome,[14],inactive
same,potentiation,[15],5.72% (active)
same,outcome,[16],inactive
same,outcome,[17],inactive
Cc1ccc(Cl)c(OCCN2CCCC(C)C2)c1 (stereo not given),outcome,[1],inactive
same,outcome,[2],inactive
same,potentiation,[3],25% (active)
same,outcome,[4],inactive
same,outcome,[5],inactive
same,outcome,[6],inactive
same,outcome,[7],inactive
same,outcome,[8],inactive
same,outcome,[9],inactive
same,outcome,[10],inactive
same,outcome,[11],inactive
same,outcome,[12],inactive
same,outcome,[13],inactive
same,outcome,[14],inactive
same,potentiation,[15],7.06% (active)
same,outcome,[16],inactive
same,outcome,[17],inactive
O=C1CCCC(=O)N1c1ccc(N2CCN(c3ccc([N+](=O)[O-])cc3)CC2)c([N+](=O)[O-])c1,outcome,[1],inactive
same,outcome,[2],inactive
same,outcome,[3],inactive
same,potentiation,[4],11% (active)
same,outcome,[5],inactive
same,outcome,[6],inactive
same,outcome,[7],inactive
same,outcome,[8],inactive
same,outcome,[9],inactive
same,outcome,[10],inactive
same,outcome,[11],inactive
same,outcome,[12],inactive
same,outcome,[13],inactive
same,outcome,[14],inactive
same,potentiation,[15],14.9% (active)
same,outcome,[16],inactive
same,outcome,[17],inactive
CCN1CCN(c2c(Cl)cccc2NC(=O)c2cc3ccccc3o2)CC1,outcome,[1],inactive
same,outcome,[2],inactive
same,outcome,[3],inactive
same,outcome,[4],inactive
same,outcome,[5],inactive
same,outcome,[6],inactive
same,outcome,[7],inactive
same,outcome,[8],inactive
same,outcome,[9],inactive
same,outcome,[10],inactive
same,outcome,[11],inactive
same,outcome,[12],inactive
same,outcome,[13],inactive
same,outcome,[14],inactive
same,potentiation,[15],7.29% (active)
same,outcome,[16],inactive
same,outcome,[17],inactive
CCCCCCc1cc2cc(-c3nnc(-c4ccccc4O)o3)c(=O)oc2cc1O,outcome,[1],inactive
same,outcome,[2],inactive
same,outcome,[3],inactive
same,potentiation,[4],15% (active)
same,outcome,[5],inactive
same,outcome,[6],inactive
same,outcome,[7],inactive
same,outcome,[8],inactive
same,outcome,[9],inactive
same,outcome,[10],inactive
same,outcome,[11],inactive
same,outcome,[12],inactive
same,outcome,[13],inactive
same,outcome,[14],inactive
same,potentiation,[15],35.3% (active)
same,outcome,[16],inactive
same,activation,[17],1460% (active)
CN1CCCN(Cc2cccc3ccccc23)CC1,outcome,[1],inactive
same,outcome,[2],inactive
same,potentiation,[3],34% (active)
same,outcome,[4],inactive
same,outcome,[5],inactive
same,outcome,[6],inactive
same,outcome,[7],inactive
same,outcome,[8],inactive
same,outcome,[9],inactive
same,outcome,[10],inactive
same,outcome,[11],inactive
same,outcome,[12],inactive
same,outcome,[13],inactive
same,outcome,[14],inactive
same,potentiation,[15],28.3% (active)
same,outcome,[16],inactive
same,outcome,[17],inactive
O=C(COC(=O)CSc1ccc([N+](=O)[O-])cc1)NCCCc1ccccc1,outcome,[1],inactive
same,outcome,[2],inactive
same,outcome,[3],inactive
same,outcome,[4],inactive
same,outcome,[5],inactive
same,outcome,[6],inactive
same,outcome,[7],inactive
same,outcome,[8],inactive
same,outcome,[9],inactive
same,outcome,[10],inactive
same,outcome,[11],inactive
same,outcome,[12],inactive
same,outcome,[13],inactive
same,outcome,[14],inactive
same,outcome,[15],inactive
same,outcome,[16],inactive
same,outcome,[17],inactive
COc1ccc(C2C(O)C(c3c[nH]c4ccccc34)=NN2C(=O)CCl)cc1 (stereo not given),outcome,[1],inactive
same,outcome,[2],inactive
same,outcome,[3],inactive
same,potentiation,[4],36% (active)
same,outcome,[5],inactive
same,outcome,[6],inactive
same,outcome,[7],inactive
same,outcome,[8],inactive
same,outcome,[9],inactive
same,outcome,[10],inactive
same,outcome,[11],inactive
same,outcome,[12],inactive
same,outcome,[13],inactive
same,outcome,[14],inactive
same,potentiation,[15],28.9% (active)
same,outcome,[16],inactive
same,outcome,[17],inactive
CN(C)CCOc1ccc2ccccc2c1,outcome,[1],inactive
same,outcome,[2],inactive
same,potentiation,[3],8% (active)
same,potentiation,[4],14% (active)
same,outcome,[5],inactive
same,outcome,[6],inactive
same,outcome,[7],inactive
same,outcome,[8],inactive
same,outcome,[9],inactive
same,outcome,[10],inactive
same,outcome,[11],inactive
same,outcome,[12],inactive
same,outcome,[13],inactive
same,outcome,[14],inactive
same,potentiation,[15],19.8% (active)
same,outcome,[16],inactive
same,outcome,[17],inactive
CC(=O)Nc1nc(-c2ccc3c(c2)CCN3C(=O)C2CC2)c(C)s1,outcome,[1],inactive
same,outcome,[2],inactive
same,outcome,[3],inactive
same,outcome,[4],inactive
same,outcome,[5],inactive
same,outcome,[6],inactive
same,outcome,[7],inactive
same,outcome,[8],inactive
same,outcome,[9],inactive
same,outcome,[10],inactive
same,outcome,[11],inactive
same,outcome,[12],inactive
same,outcome,[13],inactive
same,outcome,[14],inactive
same,outcome,[15],inactive
same,outcome,[16],inactive
same,outcome,[17],inactive
CCCN1CCC(NC(=O)Cc2cccc(C)c2)CC1,outcome,[1],inactive
same,outcome,[2],inactive
same,outcome,[3],inactive
same,outcome,[4],inactive
same,outcome,[5],inactive
same,outcome,[6],inactive
same,outcome,[7],inactive
same,outcome,[8],inactive
same,outcome,[9],inactive
same,outcome,[10],inactive
same,outcome,[11],inactive
same,outcome,[12],inactive
same,outcome,[13],inactive
same,outcome,[14],inactive
same,outcome,[15],inactive
same,outcome,[16],inactive
same,outcome,[17],inactive
CCN(CC)CCN(Cc1cc2ccc(C)cc2[nH]c1=O)C(=S)Nc1ccccc1C(=O)OC,outcome,[1],inactive
same,outcome,[2],inactive
same,outcome,[3],inactive
same,outcome,[4],inactive
same,inhibition,[5],85% (active)
same,outcome,[6],inactive
same,outcome,[7],inactive
same,outcome,[8],inactive
same,outcome,[9],inactive
same,outcome,[10],inactive
same,outcome,[11],inactive
same,outcome,[12],inactive
same,outcome,[13],inactive
same,outcome,[14],inactive
same,outcome,[15],inactive
same,outcome,[16],inactive
same,outcome,[17],inactive

# Source: PubChem BioAssay
